# Reference: PubChem BioAssay
# Calls of active or inactive are those of the source.
# Columns and labels:
# [1] = target: Albumin (Bos taurus) (UniProt P02769); assay: compounds binding labelled BSA control protein – biochemical, small-molecule microarray, Alexa647 label, 635/667 nm fluorescence, artefact control for SMM control protein annotation, profiling panel (AID 1118); conditions: BSA-A647 binding, fluorescence 635 nm, higher = more signal;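 further: score merges 667 nm emission intensity and signal-to-noise per printed compound spot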
# Albumin (Bos taurus), sequence (P02769 whole entry, looked up): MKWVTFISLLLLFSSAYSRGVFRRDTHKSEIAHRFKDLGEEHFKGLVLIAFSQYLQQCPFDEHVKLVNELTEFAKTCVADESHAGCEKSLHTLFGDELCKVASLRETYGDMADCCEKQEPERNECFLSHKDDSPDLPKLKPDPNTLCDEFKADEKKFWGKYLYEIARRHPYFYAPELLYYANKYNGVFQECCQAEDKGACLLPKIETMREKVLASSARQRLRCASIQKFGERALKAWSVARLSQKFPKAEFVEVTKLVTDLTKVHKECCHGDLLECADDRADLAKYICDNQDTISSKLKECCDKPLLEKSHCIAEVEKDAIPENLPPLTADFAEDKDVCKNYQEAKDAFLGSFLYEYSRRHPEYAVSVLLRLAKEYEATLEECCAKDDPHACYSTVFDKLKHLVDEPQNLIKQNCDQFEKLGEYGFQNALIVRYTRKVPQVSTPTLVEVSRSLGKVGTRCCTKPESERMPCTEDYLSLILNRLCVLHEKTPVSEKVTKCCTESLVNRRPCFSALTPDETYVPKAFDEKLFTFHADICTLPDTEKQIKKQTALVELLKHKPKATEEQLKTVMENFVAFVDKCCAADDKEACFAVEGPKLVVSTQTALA
# [2] = probe aXIP binding to arrayed compounds – biochemical, NeuroSMM set, 635/667 nm fluorescence, primary screen (AID 1119); conditions: small-molecule microarray, higher = more signal, called active from +8 up or from −8 down;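 further: probe is the protein aXip251-270 applied at 1 µg/mL to compound-printed slides; binding of probe to printed compounds measured as 667 nm fluorescence plus signal to noise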
# [3] = probe aNOTCH3 binding on compound microarray – biochemical, small-molecule microarray, 635/667 nm fluorescence, primary screen (AID 1120); conditions: higher = more signal;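 further: probe is a biotin-tagged antibody raised against NOTCH3 rather than NOTCH3 protein; score merges spot fluorescence near 667 nm with spot signal to noise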
# [4] = probe aNOTCH2 binding on compound microarray – biochemical, small-molecule microarray, 635/667 nm fluorescence, primary screen (AID 1121); conditions: higher = more signal;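 further: score merges feature fluorescence read at 667 nm with its signal to noise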
# [5] = target: Carbonic anhydrase 2 (Homo sapiens) (UniProt P00918); assay: compounds binding carbonic anhydrase 2 – biochemical, small-molecule microarray, Alexa647-labelled CAII, profiling panel (AID 1122); conditions: CAII-A647 binding fluorescence, higher = more signal
# [6] = COS7 lysate on small-molecule microarray, probe aHis, 635 nm (AID 1123); conditions: COS7 cell lysate, fluorescence, higher = more signal;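 further: z-score combines 667nm fluorescence intensity with signal-to-noise per printed compound spot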
# [7] = probe aLAP1 signal on lysate-treated microarray – cell lysate, small-molecule microarray, COS7 lysate, primary screen (AID 1124); conditions: probe aLAP1, fluorescence, higher = more signal;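 further: lysate comes from COS7 cells expressing LAP1 and is applied at 0.3 µg/mL; score merges spot fluorescence near 667 nm with signal-to-noise over triplicate slides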
# [8] = system: Sam68 (KHDRBS1); assay: compounds binding KHDRBS1 protein – biochemical, small-molecule microarray, 635 nm fluorescence, primary screen (AID 1125); conditions: higher = more signal;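 further: score merges 667 nm channel intensity with signal to noise over triplicate slides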
# [9] = system: Chordin-like protein 2 (CHRDL2); assay: compounds binding chordin-like 2 – biochemical, small-molecule microarray, 635 nm fluorescence, primary screen (AID 1126); conditions: fluorescence 635 nm, higher = more signal;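 further: printed compound slides probed with Chrdl2 protein at 4 µg/mL for 1 h at 4 C; score merges 667 nm emission intensity with signal to noise over three replicate slides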
# [10] = target: Concanavalin-A (Canavalia ensiformis) (UniProt P02866); assay: compounds binding concanavalin A lectin – biochemical, small-molecule microarray, Alexa647 label, 635 nm, artefact control for SMM control protein annotation, primary screen (AID 1127); conditions: ConA-A647 binding fluorescence, higher = more signal;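 further: z combines 667 nm emission intensity with signal-to-noise across three replicate slides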
# Concanavalin-A (Canavalia ensiformis), sequence (P02866 whole entry, looked up): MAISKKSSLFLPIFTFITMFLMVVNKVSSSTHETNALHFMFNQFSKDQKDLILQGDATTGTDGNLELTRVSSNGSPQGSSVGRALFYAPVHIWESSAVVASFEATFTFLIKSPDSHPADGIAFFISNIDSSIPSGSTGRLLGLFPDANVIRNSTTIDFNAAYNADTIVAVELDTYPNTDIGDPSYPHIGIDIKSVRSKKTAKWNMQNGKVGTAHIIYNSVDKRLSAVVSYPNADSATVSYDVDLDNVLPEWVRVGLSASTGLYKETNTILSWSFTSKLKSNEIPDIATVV
SMILES,composite z-score [1],composite Z-score [2],composite z-score [3],composite z-score [4],composite z-score [5],composite z-score [6],composite z-score [7],composite z-score [8],composite z-score [9],composite z-score [10]
CCCNC(=O)OC[C@H]1O[C@H](CCON=CC[C@@H]2C=C[C@H](OC(C)=O)[C@@H](COC(C)=O)O2)C=C[C@@H]1Oc1ccc(OC)cc1,0.619,-0.263 (inactive),0.0131,-0.14,-0.0893,0.0884,0.394,0.911,0.593,0.0162
C=CC[C@@H]1C=C[C@H](ON=Cc2ccc(C(=O)N3[C@H](c4ccc(C)cc4)[C@@H](C)CC[C@H]3C(=O)OC)cc2)[C@@H](CO)O1,0.36,0.0811 (inactive),-0.0971,-0.132,-0.0234,0.556,0.116,0.632,0.714,-0.404
Cc1cc2c(nc1C)CCCN2CC(O)CN1CCN(C)CC1 (stereo not given),-0.562,1.03 (inactive),-0.0636,-0.149,0.622,0.387,0.289,0.693,0.731,1.02
CC(CCN1CCc2nc(-c3ccccc3)c(-c3ccccc3)cc2C1)=NOC(C)CN1CCCCc2nc(C)c(C)cc21 (stereo not given),0.56,0.766 (inactive),0.0379,-0.14,0.209,0.789,0.154,1.28,0.308,1.05
O=C(CS)NCCCCCNC(=O)[C@H]1C[C@H]2C(=O)N3CCC[C@H]3C(=O)N2[C@H]1c1cccc(OCCO)c1,-1.4,0.62 (inactive),0.121,-0.101,0.46,2.45,0.729,1.34,1.4,1.2
CN1C(=O)[C@@]2(CCC(=O)OC(C)(C)C)N=C(c3ccc(OCCCO)cc3)O[C@H]2c2ccccc21,0.498,-0.428 (inactive),-0.0694,-0.165,0.337,2.38,0.176,1.27,0.0811,1.09
CO[C@H]1O[C@H](CO)[C@@H](OC(=O)Nc2ccc3c(c2)OCO3)[C@H](OC(=O)Nc2ccccc2-c2ccccc2)[C@@H]1OC(=O)Nc1ccccc1-c1ccccc1,0.929,0.558 (inactive),0.276,0.186,0.543,2.08,0.429,1.28,-0.116,1.17
COC(=O)[C@H](C)NC(=O)CCC1CC(OC(=O)NCCc2ccc(F)cc2)CC2(CCCC(COC(=O)NCC(c3ccccc3)c3ccccc3)O2)O1 (stereo not given in full),0.675,0.269 (inactive),-0.0932,-0.1,0.343,1.44,0.031,1.22,0.17,0.714
CC(C)c1ccc(NN2C(C(O)c3ccc4c(c3)OCO4)C=CC3C(=O)N(c4ccccc4)C(=O)C32)cc1 (stereo not given),1,0.491 (inactive),0.166,-0.0267,0.564,2.6,0.738,1.29,-0.0586,1.18
O=C1CCCC=C1C(O)CCOCc1ccccc1 (stereo not given),-0.492,-0.32 (inactive),-0.0072,-0.108,-0.0262,-0.202,-0.195,-0.887,0.309,-0.299
CCOC(=O)NN=C1C[C@@H](O)[C@@H](O)[C@@H]2[C@@H]3C(=O)N(C[C@@H]4CCCO4)C(=O)[C@@H]3CC[C@@H]12,0.16,-0.354 (inactive),0.0927,-0.166,0.0815,0.361,0.649,0.339,0.0214,0.437
CN1C(=O)C2C(C1=O)C1C=C(CCCO)C2C(c2ccc(CN3CCCC3)cc2)N1C (stereo not given),-0.356,-0.816 (inactive),-0.068,-0.0907,-0.221,-0.377,0.0357,0.239,0.0976,-0.56
COC(=O)CC=C[C@H](C)[C@H](CO)NS(=O)(=O)c1ccc(C)cc1,-0.333,0.755 (inactive),0.0522,-0.13,0.131,-0.0961,0.121,0.217,0.91,0.579
CO[C@H]1COC(=O)[C@H](C)COC(=O)CC=C[C@@H](C)[C@H](OC)COC(=O)CC=C[C@@H]1C,-0.991,-0.222 (inactive),-0.132,-0.164,-0.405,-0.602,-0.142,-0.0288,1.4,0.184
COc1ccccc1CN1C(=O)c2ccccc2[C@@H](C(=O)NCC(F)(F)F)[C@@H]1c1ccc(CO)cc1,0.522,-0.786 (inactive),-0.15,-0.167,0.595,0.839,0.0761,1.33,-0.365,0.721
CCOC(=O)[C@H](CC(C)C)NC(=O)CCC1CC(OC(=O)NCc2cccc3ccccc23)CC2(CCCC(COC(=O)NCCc3ccccc3OC)O2)O1 (stereo not given in full),0.752,0.0898 (inactive),-0.155,-0.0708,0.211,0.398,0.251,1.3,0.566,1.11
CC(C)[C@H](NC(=O)OC(C)(C)C)[C@@H](O)CC(=O)OC(C)(C)C,-0.493,0.0831 (inactive),-0.235,-0.144,-0.602,-0.361,-0.202,-1.73,-0.646,-0.744
COCCCNC(=O)[C@]1(Cc2ccccc2)N=C(c2ccc(OCCCO)cc2)O[C@@H]1c1ccccc1,0.998,0.12 (inactive),0.108,0.0745,0.726,3.09,0.401,1.31,-0.547,1.02
CC(C)(C)N1CC=CC23O[C@@H]4C=CCCOC(=O)C4[C@H]2C(=O)N(CCCCCO)[C@@H]3C1=O (stereo not given in full),0.568,0.08 (inactive),0.285,-0.175,0.874,0.518,0.726,0.598,-0.503,-0.339
CC(C)=NOCc1cccc(-c2cc(-c3ccccc3)no2)c1,-0.0583,0.123 (inactive),0.062,-0.203,0.257,0.686,0.0499,1,0.564,1.02
CO[C@H]([C@@H](C)[C@H](OC)c1ccccc1)[C@H](C)[C@@H](OC)[C@H](C)C(C)=O,-0.529,0.837 (inactive),-0.13,-0.0551,-0.505,-0.74,-0.32,-1.24,-0.326,-2.34
CO[C@H]1COC(=O)[C@@H]2CCCN2C(=O)[C@@H](C)COC(=O)CC=C[C@@H]1C,-0.414,-0.275 (inactive),-0.0647,-0.0907,-0.329,-0.641,0.359,0.474,1.4,0.75
COC(=O)[C@H](C)NC(=O)CCC1CC(OC(=O)NCc2cccc3ccccc23)CC2(CCCC(COC(=O)NCC3CCCCC3)O2)O1 (stereo not given in full),-0.409,-0.551 (inactive),0.175,-0.0984,0.612,1.61,0.486,1.29,0.62,1.12
